In PubChem BioAssay:
A number with no mark means an inactive call. The list shows a part of the results. Active and inactive are the calls of the source.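 The calls were made as follows, unless noted: active = mean inhibition above 46.68%, the untreated control wells mean plus 3 SD; inactive = the rest.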

Experiments:
[1] = molecular target: Nuclear receptor coactivator 3 (Homo sapiens) (UniProt Q9Y6Q9); test: SRC3 coactivator transcriptional activity inhibitors, confirmation, cell-based, luminescence, quadruplicate (AID 588792;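 active = mean inhibition over 43.08%, the solvent-only control mean plus 3 SD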;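 also: 0% = DMSO treated cells and 100% = gossypol at 36 µM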); settings: HEK293 GAL4-SRC3 luciferase reporter, at 3.6 µM, stronger effect = higher value
Sequence of Nuclear receptor coactivator 3 (Homo sapiens) (Q9Y6Q9 whole entry, looked up, the tested form may be a part): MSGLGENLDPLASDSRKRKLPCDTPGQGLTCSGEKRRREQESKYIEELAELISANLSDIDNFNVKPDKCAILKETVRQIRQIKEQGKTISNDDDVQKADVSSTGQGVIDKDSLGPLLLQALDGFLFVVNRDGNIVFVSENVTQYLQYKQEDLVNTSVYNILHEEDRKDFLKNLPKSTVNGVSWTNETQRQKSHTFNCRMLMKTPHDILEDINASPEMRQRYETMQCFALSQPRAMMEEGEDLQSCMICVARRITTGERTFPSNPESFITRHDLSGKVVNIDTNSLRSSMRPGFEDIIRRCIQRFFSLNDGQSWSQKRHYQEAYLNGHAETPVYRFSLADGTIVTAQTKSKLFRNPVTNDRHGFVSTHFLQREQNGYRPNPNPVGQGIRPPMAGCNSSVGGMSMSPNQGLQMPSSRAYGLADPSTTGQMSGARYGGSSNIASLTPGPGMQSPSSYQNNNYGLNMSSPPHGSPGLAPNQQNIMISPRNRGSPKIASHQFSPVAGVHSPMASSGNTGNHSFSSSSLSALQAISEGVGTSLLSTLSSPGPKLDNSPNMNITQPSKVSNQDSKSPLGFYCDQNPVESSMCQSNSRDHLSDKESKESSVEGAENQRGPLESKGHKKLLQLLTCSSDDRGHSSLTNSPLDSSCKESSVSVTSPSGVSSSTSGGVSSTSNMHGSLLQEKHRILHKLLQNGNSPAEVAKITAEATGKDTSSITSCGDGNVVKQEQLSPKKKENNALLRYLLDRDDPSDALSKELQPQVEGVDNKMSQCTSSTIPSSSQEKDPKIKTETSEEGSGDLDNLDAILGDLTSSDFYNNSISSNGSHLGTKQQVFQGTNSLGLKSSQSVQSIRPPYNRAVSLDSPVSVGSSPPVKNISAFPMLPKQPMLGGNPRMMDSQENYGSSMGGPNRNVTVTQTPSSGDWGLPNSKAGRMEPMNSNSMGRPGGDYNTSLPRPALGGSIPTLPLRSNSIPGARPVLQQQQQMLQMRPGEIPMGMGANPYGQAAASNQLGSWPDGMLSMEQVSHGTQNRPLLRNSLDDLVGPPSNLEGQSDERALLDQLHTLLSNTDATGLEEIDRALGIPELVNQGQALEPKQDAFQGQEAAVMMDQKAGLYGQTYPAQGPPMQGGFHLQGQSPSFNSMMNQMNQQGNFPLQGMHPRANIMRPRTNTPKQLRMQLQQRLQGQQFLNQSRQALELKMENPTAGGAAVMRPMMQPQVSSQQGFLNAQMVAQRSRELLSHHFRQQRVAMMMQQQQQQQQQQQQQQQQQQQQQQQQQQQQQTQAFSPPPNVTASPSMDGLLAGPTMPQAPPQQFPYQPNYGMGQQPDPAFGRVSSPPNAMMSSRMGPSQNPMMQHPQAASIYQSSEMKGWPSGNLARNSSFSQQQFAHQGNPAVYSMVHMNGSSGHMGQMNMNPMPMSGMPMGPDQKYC

[2] = tested on: transactivating tegument protein VP16 (Human herpesvirus 1), Gal4-VP16 luciferase reporter; test: VP16 transactivation inhibitors, counter-screen for SRC3 inhibitor project, cell-based, luminescence, high throughput (AID 588794; in the data active = inhibition above about 30%); settings: mammalian cells, VP16-driven luciferase reporter luminescence; at 3.6 µM; stronger effect = higher value
[3] = molecular target: Nuclear receptor coactivator 1 (Homo sapiens) (UniProt Q15788); test: SRC1 coactivator transcriptional activity inhibitors, confirmation, cell-based, luminescence, quadruplicate (AID 588820); settings: HEK293 GAL4-SRC1 luciferase reporter, at 3.6 µM, stronger effect = higher value;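 also: 0% = DMSO wells and 100% = gossypol 36 µM treated wells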
[4] = VP16 transactivation inhibitors, counter-screen for SRC1 inhibitor project, cell-based, luminescence, high throughput (AID 588824; in the data active = inhibition above about 25%); settings: cell-based VP16 transactivation luciferase luminescence; at 3.6 µM; stronger effect = higher value
[5] = tested on: transactivating tegument protein VP16 (Human herpesvirus 1); test: VP16 transactivation reporter inhibitors, counter-screen for SRC2 inhibitor project, cell-based, luminescence, single concentration (AID 652007; in the data active = inhibition above about 36%); settings: cell-based VP16 transactivation luciferase reporter, at 8.9 µM, stronger effect = higher value
[6] = molecular target: Nuclear receptor coactivator 2 (Homo sapiens) (UniProt Q15596); test: SRC2 coactivator transcriptional activity inhibitors, confirmation, cell-based, luminescence, HEK293, triplicate (AID 652008;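 active = mean inhibition above 46.5%, the solvent-only control mean plus 3 SD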;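 also: 0% = DMSO-treated cells and 100% = Gossypol at 36 µM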); settings: HEK293 GAL4-SRC2 luciferase reporter, at 8.9 µM, stronger effect = higher value
Sequence of Nuclear receptor coactivator 2 (Homo sapiens) (Q15596 whole entry, looked up, the tested form may be a part): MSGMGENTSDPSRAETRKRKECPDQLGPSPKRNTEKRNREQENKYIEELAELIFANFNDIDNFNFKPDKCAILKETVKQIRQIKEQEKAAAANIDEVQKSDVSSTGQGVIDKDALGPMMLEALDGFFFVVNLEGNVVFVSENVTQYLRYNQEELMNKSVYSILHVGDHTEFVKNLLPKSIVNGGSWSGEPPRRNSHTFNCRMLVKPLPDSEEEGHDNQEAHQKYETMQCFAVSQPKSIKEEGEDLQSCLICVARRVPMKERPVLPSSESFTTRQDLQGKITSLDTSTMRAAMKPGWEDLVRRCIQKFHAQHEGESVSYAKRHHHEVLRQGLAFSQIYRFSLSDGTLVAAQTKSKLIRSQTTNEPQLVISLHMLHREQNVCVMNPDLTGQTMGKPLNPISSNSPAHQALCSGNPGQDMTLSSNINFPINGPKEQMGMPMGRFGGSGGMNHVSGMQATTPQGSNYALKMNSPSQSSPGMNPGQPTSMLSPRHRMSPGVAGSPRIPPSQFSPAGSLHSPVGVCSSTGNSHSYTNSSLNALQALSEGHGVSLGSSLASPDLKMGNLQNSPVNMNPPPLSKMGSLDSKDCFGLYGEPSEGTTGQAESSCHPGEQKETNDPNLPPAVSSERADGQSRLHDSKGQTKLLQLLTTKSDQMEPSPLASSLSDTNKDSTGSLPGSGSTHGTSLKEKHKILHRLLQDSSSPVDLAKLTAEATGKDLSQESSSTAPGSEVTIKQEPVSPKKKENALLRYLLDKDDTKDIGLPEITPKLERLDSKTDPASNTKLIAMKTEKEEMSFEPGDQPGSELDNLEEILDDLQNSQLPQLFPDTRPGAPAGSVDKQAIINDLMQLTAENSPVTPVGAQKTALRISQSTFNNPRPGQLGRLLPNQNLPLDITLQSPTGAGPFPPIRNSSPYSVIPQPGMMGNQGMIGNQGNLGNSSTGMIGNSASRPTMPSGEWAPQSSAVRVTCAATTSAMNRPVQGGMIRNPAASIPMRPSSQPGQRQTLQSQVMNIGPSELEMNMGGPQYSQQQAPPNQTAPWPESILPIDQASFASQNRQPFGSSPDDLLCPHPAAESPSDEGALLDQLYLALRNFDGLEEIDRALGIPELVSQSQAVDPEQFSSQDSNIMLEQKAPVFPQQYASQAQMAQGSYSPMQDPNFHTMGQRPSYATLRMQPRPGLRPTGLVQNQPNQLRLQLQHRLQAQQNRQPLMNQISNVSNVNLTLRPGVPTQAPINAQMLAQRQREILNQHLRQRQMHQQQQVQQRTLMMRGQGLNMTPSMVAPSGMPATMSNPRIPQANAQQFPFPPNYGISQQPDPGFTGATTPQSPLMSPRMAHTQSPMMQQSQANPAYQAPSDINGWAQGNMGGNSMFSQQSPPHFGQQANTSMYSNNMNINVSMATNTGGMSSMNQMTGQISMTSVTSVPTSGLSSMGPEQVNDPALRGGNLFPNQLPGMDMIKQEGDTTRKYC

[7] = molecular target: Nuclear receptor subfamily 5 group A member 2 (Homo sapiens) (UniProt O00482); test: LRH-1 (NR5A2) inverse agonists, retest, confirmation, cell-based, luminescence (AID 651613; in the data active = inhibition above about 42%;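 also: HEK293T cells co-transfected with LRH-1 and StAR promoter luciferase reporter; 0% = vehicle wells and 100% = parental cells lacking receptor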); settings: cell-based LRH-1 luciferase reporter, inverse agonism; at 3.6 µM; stronger effect = higher value
Sequence of Nuclear receptor subfamily 5 group A member 2 (Homo sapiens) (O00482 whole entry, looked up): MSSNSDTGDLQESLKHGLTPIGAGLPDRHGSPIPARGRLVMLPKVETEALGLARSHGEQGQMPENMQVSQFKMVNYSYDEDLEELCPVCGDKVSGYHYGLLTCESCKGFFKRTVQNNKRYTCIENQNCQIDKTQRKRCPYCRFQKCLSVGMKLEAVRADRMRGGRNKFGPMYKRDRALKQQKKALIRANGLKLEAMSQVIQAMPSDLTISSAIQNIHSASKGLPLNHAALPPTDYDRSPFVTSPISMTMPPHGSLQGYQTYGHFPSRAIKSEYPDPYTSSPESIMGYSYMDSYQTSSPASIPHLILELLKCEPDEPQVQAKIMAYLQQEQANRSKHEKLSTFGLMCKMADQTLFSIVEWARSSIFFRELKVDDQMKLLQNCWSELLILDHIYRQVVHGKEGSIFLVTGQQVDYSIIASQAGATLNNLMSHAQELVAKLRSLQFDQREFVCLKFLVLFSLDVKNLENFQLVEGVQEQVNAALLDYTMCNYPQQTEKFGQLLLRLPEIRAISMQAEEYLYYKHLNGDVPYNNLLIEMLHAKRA

[8] = molecular target: Steroidogenic factor 1 (Homo sapiens) (UniProt Q13285); test: SF1 (NR5A1) inverse agonists, counter-screen for LRH-1 inverse agonist project, cell-based, luminescence, high throughput (AID 651614; in the data active = inhibition above about 44%;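 also: cells cotransfected with StAR promoter reporter and SF1 expression vector; 0% = vehicle on cells with receptor and 100% = vehicle on cells lacking receptor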); settings: cell-based SF1 luciferase reporter, at 3.6 µM, stronger effect = higher value
Sequence of Steroidogenic factor 1 (Homo sapiens) (Q13285 whole entry, looked up): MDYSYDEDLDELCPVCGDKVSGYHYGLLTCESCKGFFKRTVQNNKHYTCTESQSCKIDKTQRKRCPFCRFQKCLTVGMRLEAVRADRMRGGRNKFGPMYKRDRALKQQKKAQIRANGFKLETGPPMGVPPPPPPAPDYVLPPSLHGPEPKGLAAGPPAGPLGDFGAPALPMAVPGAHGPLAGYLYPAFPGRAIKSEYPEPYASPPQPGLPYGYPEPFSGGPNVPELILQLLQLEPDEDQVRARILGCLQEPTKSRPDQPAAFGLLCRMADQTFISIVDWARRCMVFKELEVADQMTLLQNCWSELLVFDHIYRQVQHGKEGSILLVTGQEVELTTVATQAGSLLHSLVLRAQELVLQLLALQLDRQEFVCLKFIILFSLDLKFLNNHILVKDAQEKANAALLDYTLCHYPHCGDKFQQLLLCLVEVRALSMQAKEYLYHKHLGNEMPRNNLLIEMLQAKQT

[9] = StAR promoter reporter inhibitors, counter-screen for LRH-1 inverse agonist project, cell-based, luminescence, high throughput (AID 651611; in the data active = inhibition above about 28%); settings: StAR promoter luciferase reporter counterscreen, at 3.6 µM, stronger effect = higher value
[10] = VP16 transactivation reporter inhibitors, counter-screen for LRH-1 inverse agonist project, cell-based, luminescence, high throughput (AID 651615; in the data active = inhibition above about 33%); settings: Gal4-VP16 luciferase reporter cells, at 3.6 µM, stronger effect = higher value
[11] = Gal4-VP16 luciferase reporter inhibitors, counter-screen for COUP-TFII antagonist project, cell-based, luminescence, HEK293 (AID 687007; in the data active = inhibition above about 13%); settings: at 8.5 µM, stronger effect = higher value
[12] = molecular target: COUP transcription factor 2 (Homo sapiens) (UniProt P24468); test: NR2F2 transcriptional activity inhibitors, confirmation, cell-based, luciferase reporter, HEK293, triplicate (AID 687008;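 active = mean inhibition over three repeats above a set limit taken from the earlier primary screen, cut at about 38% in these data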;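 also: 100% = cells given the luciferase reporter alone without the COUP-TF2 vector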); settings: HEK293 NGFI-A luciferase reporter, luminescence; at 8.5 µM; stronger effect = higher value
Sequence of COUP transcription factor 2 (Homo sapiens) (P24468 whole entry, looked up): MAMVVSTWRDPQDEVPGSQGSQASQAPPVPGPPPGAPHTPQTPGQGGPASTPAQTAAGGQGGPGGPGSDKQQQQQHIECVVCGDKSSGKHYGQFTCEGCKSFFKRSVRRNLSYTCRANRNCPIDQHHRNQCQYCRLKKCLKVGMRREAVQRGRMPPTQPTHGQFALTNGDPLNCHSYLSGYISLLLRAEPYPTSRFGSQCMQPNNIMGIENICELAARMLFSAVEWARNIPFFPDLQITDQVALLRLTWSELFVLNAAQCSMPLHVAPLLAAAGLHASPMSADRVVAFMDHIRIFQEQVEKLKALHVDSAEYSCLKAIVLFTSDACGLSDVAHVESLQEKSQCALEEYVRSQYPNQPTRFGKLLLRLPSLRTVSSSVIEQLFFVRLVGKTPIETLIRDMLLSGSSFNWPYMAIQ

[13] = growth loss of phage-infected RecBCD+ E. coli, confirmation, RecBCD inhibitor project, absorbance, E. coli V66, T4 gene 2 phage (AID 651982;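 active = mean inhibition over triplicates exceeding the hit threshold derived in the original primary screen, cut at about 11% in these data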); settings: E. coli V66 + T4 2- phage, growth OD; at 11.9 µM; stronger effect = higher value
[14] = E. coli viability inhibition, counter-screen for RecBCD inhibitor project, absorbance, high throughput (AID 651983; in the data active = inhibition above about 20%;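 also: E. coli strain V66 grown with compound alone and no phage infection; 0% = bacteria with DMSO vehicle only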); settings: absorbance (OD) growth, at 11.9 µM, stronger effect = higher value
[15] = growth loss of phage-infected AddAB-carrying E. coli, confirmation, counter-screen for RecBCD inhibitor project, absorbance, E. coli V3065, T4 phage (AID 651984;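 active = mean inhibition above the solvent-only control wells' mean plus 3 SD, cut at about 22% in these data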;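 also: higher means less bacterial growth from phage killing when AddAB is blocked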); settings: E. coli expressing H. pylori AddAB + T4 phage, OD growth; at 11.9 µM; stronger effect = higher value; gene 2 mutant T4, recBCD-deleted host

`Cc1cc(C(=O)CN2C(=O)c3ccccc3S2(=O)=O)c(C)n1C(C)C` showed an inhibition [1] of 31.4%, an inhibition [2] of 24.3% and an inhibition [3] of -24.8%. For the same compound, the inhibition [4] was 12.9%, the inhibition [5] was 29.6% and the inhibition [6] was 59.6% (active).
For `CNc1ncnc(Sc2nc(N)nc3nc[nH]c23)c1[N+](=O)[O-]`, the inhibition [1] was 47.1% (active), the inhibition [2] was 20.2% and the inhibition [3] was 26.8%. For the same compound, the inhibition [4] was 14.4%, the inhibition [7] was 52.6% (active) and the inhibition [8] was 25.1%.
For `CC1(C)CC(N2CCN(C(c3ccccc3)c3ccccc3)CC2)=CC(=[N+]2CCCCC2)C1`, the inhibition [1] was 91% (active), the inhibition [2] was 87.8% (active) and the inhibition [3] was 69.5% (active). The inhibition [4] was 87.8% (active), the inhibition [9] was 80.6% (active) and the inhibition [7] was 110% (active). For the same compound, the inhibition [8] was 94.8% (active), the inhibition [10] was 94.7% (active) and the inhibition [11] was 24.1% (active). The inhibition [12] was 86.3% (active).
For `OCCN1CCN(c2ncnc3ccc(Br)cc23)CC1`, the inhibition [1] was 68.8% (active), the inhibition [2] was 41.1% (active) and the inhibition [3] was 65.8% (active). The inhibition [4] was 44.5% (active), the inhibition [5] was 2.48% and the inhibition [6] was 36%.
For `O=C(NC1CCCCC1)C(c1cccnc1)N(C(=O)CCl)c1ccc(F)cc1` (configuration not stated), the inhibition [1] was 78.3% (active), the inhibition [2] was 65.9% (active) and the inhibition [3] was 20.8%. The inhibition [4] was 65.1% (active), the inhibition [5] was 64.5% (active) and the inhibition [6] was 64.8% (active).
With `CC(C)(CO)CNc1ccn2nccc2n1` the inhibition [1] was 49.3% (active), the inhibition [2] was 35.4% (active) and the inhibition [3] was 67.4% (active). The inhibition [4] was 41% (active), the inhibition [5] was -7.15% and the inhibition [6] was 27.5%.
For `COc1cccc(NC(=O)Nc2nc(-c3ccc(OC)c(OC)c3)cs2)c1`, the inhibition [1] was 81.3% (active), the inhibition [2] was 73.5% (active) and the inhibition [3] was 37.4%. For the same compound, the inhibition [4] was 74% (active), the inhibition [5] was 89.7% (active) and the inhibition [6] was 92.9% (active).
For `Cn1nc(C(F)(F)F)c(C#N)c1N1CCN(c2ccc(F)cc2)CC1`, the inhibition [1] was 36.7%, the inhibition [2] was 31.8% (active) and the inhibition [3] was 36.7%. The inhibition [4] was 25.1%, the inhibition [5] was -6.8% and the inhibition [6] was 48.8% (active).
With `CCCCN(c1ccccc1)c1ncnc(N)c1[N+](=O)[O-]` the inhibition [1] was 72.2% (active), the inhibition [2] was 57.6% (active) and the inhibition [3] was 64.5% (active). The inhibition [4] was 48.5% (active), the inhibition [5] was 17.4% and the inhibition [6] was 44.7%.
With `Nc1nc(=S)c2ncn([C@@H]3O[C@H](CO)[C@@H](O)[C@H]3O)c2[nH]1` the inhibition [1] was 67.6% (active), the inhibition [2] was 23.3% and the inhibition [3] was 11.8%. For the same compound, the inhibition [4] was 29.9% (active), the inhibition [7] was 77.2% (active) and the inhibition [8] was 48.2% (active).
With `COc1ccc(-n2c(C)c([N+](=O)[O-])c3ccc(O)c(CN4CCCCC4)c32)cc1` the inhibition [1] was 47.4% (active), the inhibition [2] was 30.5% (active) and the inhibition [3] was 54.9% (active). The inhibition [4] was 39.5% (active), the inhibition [5] was 4.57% and the inhibition [6] was 48.4% (active).
In the case of `c1csc(CNc2ccc3c(c2)OCCO3)c1`, the inhibition [1] is reported as 23.3%, the inhibition [2] is reported as -33.9% and the inhibition [3] is reported as -25.5%. It also gave an inhibition [4] of -34.9%, an inhibition [9] of -19.7% and an inhibition [7] of -77.1%. For the same compound, the inhibition [8] was -20.9%, the inhibition [10] was -49.8% and the inhibition [5] was 60.7% (active). The inhibition [6] was 47.1% (active).
With `COc1ccc(/C=C2/SC(=S)N(CCCC(=O)Nc3ccccc3C(=O)O)C2=O)cc1` the inhibition [1] was 22%, the inhibition [2] was 11.6% and the inhibition [3] was -7.34%. For the same compound, the inhibition [4] was 7.32%, the inhibition [5] was 66.5% (active) and the inhibition [6] was 72.3% (active).
`CC(C)(C)OC(=O)N1Cc2ccccc2C[C@H]1C(=O)NCC(=O)Nc1ccc2c(c1)OCCO2` gave an inhibition [1] of 28.9%, an inhibition [2] of 1.92% and an inhibition [3] of 5.58%. The inhibition [4] was -7.64%, the inhibition [5] was -3.02% and the inhibition [6] was 52% (active).
With `Clc1ccc(CSc2nnc(-c3ccncc3)o2)cc1` the inhibition [1] was 48.3% (active), the inhibition [2] was 30.9% (active) and the inhibition [3] was 43.3%. The inhibition [4] was 32.8% (active), the inhibition [5] was -11.8% and the inhibition [6] was 28.8%.
With `Cc1ccc(/C=N/NC(=O)C2=NNC(c3ccccc3)(c3ccccc3)C2)c(O)c1` the inhibition [1] was 71.4% (active), the inhibition [2] was 57.5% (active) and the inhibition [3] was 45.4%. For the same compound, the inhibition [4] was 51.8% (active), the inhibition [13] was 3.86% and the inhibition [14] was 5.88%. It also gave an inhibition [15] of 5.05%.
In the case of `c1cc(-c2nnc3sc(C4CCCCC4)nn23)ccn1`, the inhibition [1] is reported as 62.6% (active), the inhibition [2] is reported as 37.2% (active) and the inhibition [3] is reported as 58.2% (active). The inhibition [4] was 51% (active), the inhibition [5] was 0.17% and the inhibition [6] was 35.7%.
With `Cc1ccc(S(=O)(=O)c2ccc([N+](=O)[O-])cn2)cc1` the inhibition [1] was 25.7%, the inhibition [2] was -18.7% and the inhibition [3] was -25.7%. For the same compound, the inhibition [4] was -32.7%, the inhibition [5] was 13% and the inhibition [6] was 23.4%.
